Consider 16 molecules from PubChem BioAssay (NCATS).

Where “and” joins values, the source holds several entries; their conditions need not be identical. Equal values may be shown once. Results filed as inconclusive are left out. Where a call stands in place of a potency, no number is given. A number with no mark means an inactive call. Calls of active or inactive are those of the source. Calls follow the shape of the dose curve; as a rule, active = well fitted inhibition curve with a large enough effect; inconclusive = small, poorly fitted or top-dose-only effect; inactive = flat fitted curve, though single readings scatter.
Potency is read from the fitted curve at half-maximal effect.

This assay relates to WaGa. Kind of assay: qHTS assay to identify novel small-molecules to repurpose for Merkel cell carcinoma treatment (AID 1296009). Also: nearly all actives have a fitted effect of over 60% in size. As to conditions: MCC and control cell lines, CellTiter-Glo viability, 72 h; series mostly up to 46 µM; activity change, negative = cytotoxicity: at the top concentration. In outline:
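Cells exposed to NPC (8-point) and MIPE (11-point) compound dilutions for 72 hr at 37 degree celsius; viability read by CellTiter-Glo luminescence, normalized to no-cell and DMSO in-plate controls.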
Background: In qHTS, concentration-response curves come from the screen itself.
Turning to `CCCN[C@H]1CCc2nc(N)sc2C1`, the Potency entry was “inactive”.

In the case of `CCOCC(O)COc1ccc(NC(=O)CC[S+](C)C)cc1` (stereo unspecified), the Potency result was “inactive”.

As for `COc1cc(NS(=O)(=O)c2ccc(N)cc2)nc(OC)n1`, the Potency result was “inactive”.

For the molecule `O=C(N[C@H](CO)[C@H](O)c1ccc([N+](=O)[O-])cc1)C(Cl)Cl`, the Potency entry was “inactive”.

`CCCc1cc(C(N)=S)ccn1`: the Potency entry is “inactive”.

As to `O=C(O)c1cn(C2CC2)c2cc(N3CCNCC3)c(F)cc2c1=O`, the Potency entry is “inactive”.

Turning to `O=C(O)CCn1c2c(c3ccccc31)C[C@H](NS(=O)(=O)c1ccc(F)cc1)CC2`, the Potency entry is “inactive”.

For the molecule `Cc1noc(NS(=O)(=O)c2ccc(N)cc2)c1C`, the Potency entry is “inactive”.

As to `CCn1cc(C(=O)O)c(=O)c2cc(F)c(N3CCN(C)CC3)cc21`, the Potency entry was “inactive”.

Consider `O=C(O)CSCC(=O)NC1CCSC1=O` (stereo unspecified), for which the Potency result is “inactive”.

For the molecule `CN(C)CCc1c[nH]c2ccc(CS(=O)(=O)N3CCCC3)cc12`, the Potency entry is “inactive”.

As for `CO[C@@H]1[C@@H](OC(N)=O)[C@@H](O)[C@H](Oc2ccc3c(O)c(NC(=O)c4ccc(O)c(CC=C(C)C)c4)c(=O)oc3c2C)OC1(C)C`, the Potency entry was “inactive”.

Consider `CCOc1cc(N)c(Cl)cc1C(=O)NCC1CN(Cc2ccc(F)cc2)CCO1` (stereo unspecified), for which the “activity change, negative = cytotoxicity” value is 2.85%.

`CCC(=O)O[C@]1(C(=O)SCF)[C@H](C)C[C@H]2[C@@H]3C[C@H](F)C4=CC(=O)C=C[C@]4(C)[C@@]3(F)[C@@H](O)C[C@@]21C`: the Potency entry was “inactive”.

Regarding `Cc1oc(=O)oc1CN1CCN(c2cc3c(cc2F)c(=O)c(C(=O)O)c2n3C(C)S2)CC1` (stereo unspecified), the “activity change, negative = cytotoxicity” value was -5.03%.

For the molecule `NC1(c2ccc(-c3nc4ccn5c(=O)[nH]nc5c4cc3-c3ccccc3)cc2)CCC1`, the Potency was 16.6 µM (active) and 26.6 µM (active).
